Measurements from paper PMC11062922 (Nature Chemical Biology, 2023).
Read-outs that look alike come from different tables or passages of the source.

What was measured:
Parameters in all cases: species or system human, MV4-11 + K-562 + COLO205 + SK-N-BE2 + OVCAR-8
[1] = tested on: CSK; settings: read-out: apparent Kd, n = 1
[2] = tested on: EGFR; settings: read-out: apparent Kd, compound concentrations: 100 nM and 1000 nM (sheet 'Samples'), n = 1
[3] = tested on: LYN; settings: read-out: apparent Kd, compound concentrations: 100 nM and 1000 nM (sheet 'Samples'), n = 1
[4] = tested on: SRC; settings: read-out: apparent Kd, compound concentrations: 100 nM and 1000 nM (sheet 'Samples'), n = 1
[5] = tested on: ACAD11; settings: read-out: apparent Kd, n = 1
[6] = tested on: ACVR1B; settings: read-out: apparent Kd, compound concentrations: 100 nM and 1000 nM (sheet 'Samples'), n = 1
[7] = tested on: MAPK14; settings: read-out: apparent Kd, n = 1
[8] = tested on: CDK16; settings: read-out: apparent Kd; compound concentrations:100 nM and 1000 nM (sheet 'Samples'); n = 1
[9] = tested on: CDKL5; settings: read-out: apparent Kd; compound concentrations:100 nM and 1000 nM (sheet 'Samples'); n = 1
[10] = tested on: EPHA1; settings: read-out: apparent Kd, n = 1
[11] = tested on: AKT2; settings: read-out: apparent Kd; compound concentrations:100 nM and 1000 nM (sheet 'Samples'); n = 1
[12] = tested on: FLT3; settings: read-out: apparent Kd, n = 1
[13] = tested on: DYRK1A; settings: read-out: apparent Kd; compound concentrations:100 nM and 1000 nM (sheet 'Samples'); n = 1
[14] = tested on: GSK3A; settings: read-out: apparent Kd; compound concentrations:100 nM and 1000 nM (sheet 'Samples'); n = 1
[15] = tested on: GSK3B; settings: read-out: apparent Kd; compound concentrations: 100 nM and 1000 nM (sheet 'Samples'), CATDS: 5.9931823260346899E-2; n = 1
[16] = tested on: AURKB; settings: read-out: apparent Kd, compound concentrations: 100 nM and 1000 nM (sheet 'Samples'), n = 1
[17] = tested on: FRK; settings: read-out: apparent Kd, compound concentrations: 100 nM and 1000 nM (sheet 'Samples'), n = 1
[18] = tested on: SIK2; settings: read-out: apparent Kd, compound concentrations: 100 nM and 1000 nM (sheet 'Samples'), n = 1
[19] = tested on: DDR1; settings: read-out: apparent Kd, n = 1
[20] = compound concentrations:100 nM and 1000 nM (sheet 'Samples')

SMILES: N#Cc1cnc2cc(-c3cnc(CNCCN4CCOCC4)s3)ccc2c1Nc1ccc(Oc2ccccc2)cc1 [GW664114X]
- potency estimated from few doses ([1]; compound concentrations: 100 nM and 1000 nM (sheet 'Samples'), CATDS: 6.7492290868603394E-2): 448 nM
- potency estimated from few doses ([2]; CATDS: 4.1929469071091803E-2): 2090 nM
- potency estimated from few doses ([3]; CATDS: 6.1309680787230501E-2): 562 nM
- potency estimated from few doses ([4]; CATDS: 8.2949353782893101E-2): 293 nM

SMILES: COc1ccc(-c2nc3n(c2-c2ccncc2)CCC3)cc1.COc1ccc(-c2nc3n(c2-c2ccncc2)CCC3)cc1.O=S(=O)(O)O.O=S(=O)(O)O [SKF-104493-B2]
- potency estimated from few doses ([5]; compound concentrations: 100 nM and 1000 nM (sheet 'Samples'), CATDS: 0.103649602140053): 2100 nM
- potency estimated from few doses ([6]; CATDS: 0.14344642008730599): 1030 nM
- potency estimated from few doses ([7]; compound concentrations: 100 nM and 1000 nM (sheet 'Samples'), CATDS: 0.181046976908248): 687 nM

SMILES: CC(C)c1nc(-c2ccc(F)c(NS(=O)(=O)c3c(F)cccc3F)c2)c(-c2ccnc(Nc3ccc(N4CCOCC4)nc3)n2)s1 [GSK1804250A]
- potency estimated from few doses [8]: 1890 nM
- potency estimated from few doses [9]: 984 nM
- potency estimated from few doses [1, 20]: 442 nM
- potency estimated from few doses [10, 20]: 548 nM

SMILES: COc1cc2ncn(-c3cc(OCc4cccs4)c(C(N)=O)s3)c2cc1OC [GSK312948A]
- potency estimated from few doses [5, 20]: 766 nM

SMILES: Nc1nc(N)c2nc(-c3ccccc3)[nH]c2n1 [SKF-12778]
- potency estimated from few doses [5, 20]: 1290 nM
- potency estimated from few doses [11]: 1570 nM
- potency estimated from few doses [12, 20]: 1070 nM
- potency estimated from few doses [7, 20]: 973 nM

SMILES: N#Cc1cccc(Nc2nccc(-c3cnn4ncccc34)n2)c1 [GW778894X]
- potency estimated from few doses [5, 20]: 228 nM
- potency estimated from few doses [8]: 13 nM
- potency estimated from few doses [9]: 6.82 nM
- potency estimated from few doses [13]: 35.9 nM
- potency estimated from few doses [12, 20]: 137 nM
- potency estimated from few doses [14]: 28.3 nM
- potency estimated from few doses [15]: 21.2 nM

SMILES: CN1CCN(c2ccc(Nc3nc(N)c(C(=O)c4ccc5c(c4)OCCO5)s3)cc2)CC1 [RO0505124-000]
- potency estimated from few doses ([5]; compound concentrations: 100 nM and 1000 nM (sheet 'Samples'), CATDS: 0.36798074276012699): 137 nM

SMILES: c1ccc(Oc2ccc(Nc3ccnc4cc(-c5ccc(CN6CCCCC6)o5)ccc34)cc2)nc1 [GW567143X]
- potency estimated from few doses ([16]; CATDS: 3.8957530355760599E-2): 1180 nM
- potency estimated from few doses ([10]; compound concentrations: 100 nM and 1000 nM (sheet 'Samples'), CATDS: 6.2167566437911E-2): 315 nM
- potency estimated from few doses ([12]; compound concentrations: 100 nM and 1000 nM (sheet 'Samples'), CATDS: 0.15169843184363399): 60.9 nM
- potency estimated from few doses ([17]; CATDS: 3.9738345055864897E-2): 1100 nM
- potency estimated from few doses ([3]; CATDS: 4.1336056970238899E-2): 956 nM
- potency estimated from few doses ([4]; CATDS: 5.3011588623511699E-2): 464 nM

SMILES: COc1cc2nccc(Nc3ccc(Oc4ccccc4)cc3)c2cc1OC.Cl [GI261656A]
- potency estimated from few doses ([2]; CATDS: 3.8994788715485701E-2): 2360 nM
- potency estimated from few doses ([17]; CATDS: 5.3958789023196299E-2): 470 nM
- potency estimated from few doses ([3]; CATDS: 7.8976671860543801E-2): 160 nM
- potency estimated from few doses ([4]; CATDS: 5.79534996745752E-2): 372 nM

SMILES: Cn1cc(-c2ccc3c(c2)CCN3C(=O)Cc2cccc(Cl)c2)c2c(N)ncnc21 [GSK2606590A]
- potency estimated from few doses ([16]; CATDS: 0.34532909823612901): 968 nM

SMILES: Nc1ncc(-c2cn[nH]c2)c2scc(-c3ccc4c(c3)CCN4C(=O)Cc3ccccc3)c12 [GSK2593067A]
- potency estimated from few doses ([16]; CATDS: 6.5904790346866707E-2): 1230 nM

SMILES: Fc1cc(Cl)ccc1Nc1ccnc2cc(-c3ccc(CN4CCOCC4)o3)ccc12 [GW560109X]
- potency estimated from few doses ([10]; compound concentrations: 100 nM and 1000 nM (sheet 'Samples'), CATDS: 7.1072488518175297E-2): 699 nM
- potency estimated from few doses ([18]; CATDS: 7.4326552669870996E-2): 630 nM

SMILES: CS(=O)(=O)Cc1ccc(Nc2nccc(-c3c(-c4cccc(NC(=O)c5c(F)cccc5F)c4)nn4ccccc34)n2)cc1 [GSK323543A]
- potency estimated from few doses ([19]; compound concentrations: 100 nM and 1000 nM (sheet 'Samples'), CATDS: 5.7176748718511097E-2): 1930 nM
- potency estimated from few doses ([2]; CATDS: 5.5544990287731598E-2): 2130 nM
- potency estimated from few doses ([3]; CATDS: 6.3006631754301101E-2): 1440 nM

SMILES: O=S(=O)(c1ccc(-c2ccnc3[nH]ccc23)cc1)N1CCCC1 [GSK846226A]
- potency estimated from few doses [5, 20]: 693 nM

SMILES: CNc1nccc(-c2c(-c3ccc(F)cc3)ncn2C2CCN(C)CC2)n1 [SB-222903]
- potency estimated from few doses [19, 20]: 348 nM
- potency estimated from few doses ([7]; compound concentrations: 100 nM and 1000 nM (sheet 'Samples'), CATDS: 0.13479921836841699): 29.9 nM

SMILES: CNC(=O)c1ccccc1Nc1nc(Nc2cccc(CS(C)(=O)=O)c2)ncc1C.O=CO [GSK1520489A]
- potency estimated from few doses ([6]; CATDS: 1.2545717700139699E-2): 511 nM
- potency estimated from few doses ([16]; CATDS: 5.1121534714452903E-2): 22.6 nM
- potency estimated from few doses ([19]; compound concentrations: 100 nM and 1000 nM (sheet 'Samples'), CATDS: 1.3625362720769099E-2): 389 nM
- potency estimated from few doses ([2]; CATDS: 1.37119506592154E-2): 382 nM
- potency estimated from few doses ([10]; compound concentrations: 100 nM and 1000 nM (sheet 'Samples'), CATDS: 4.9501189051371401E-2): 23.8 nM
- potency estimated from few doses ([12]; compound concentrations: 100 nM and 1000 nM (sheet 'Samples'), CATDS: 1.2283454590930699E-2): 550 nM
- potency estimated from few doses ([17]; CATDS: 1.0457896251618699E-2): 1050 nM
- potency estimated from few doses ([3]; CATDS: 1.17680848685595E-2): 643 nM
- potency estimated from few doses ([18]; CATDS: 1.1089332631068699E-2): 813 nM
- potency estimated from few doses ([4]; CATDS: 1.1920002971419799E-2): 613 nM
